Reference: article PMC4336329 (PLoS ONE, 2015)
About 14,000 (4.5%) of roughly 310,000 compounds showed an effect of 50% or more. Effects have a minus sign here. This is one part of a sample in which strong results are shown more often than they occur.

These compounds were tested against human ether-à-go-go-related gene (hERG) potassium channel (human, UniProt Q12809) (assay: primary screen, population patch clamp on CHO cells stably expressing hERG; higher = less effect of the substance).
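Also: peak tail current of the secondary pulse compared with the same well before compound.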

Sequence of human ether-à-go-go-related gene (hERG) potassium channel (Q12809 whole entry, looked up): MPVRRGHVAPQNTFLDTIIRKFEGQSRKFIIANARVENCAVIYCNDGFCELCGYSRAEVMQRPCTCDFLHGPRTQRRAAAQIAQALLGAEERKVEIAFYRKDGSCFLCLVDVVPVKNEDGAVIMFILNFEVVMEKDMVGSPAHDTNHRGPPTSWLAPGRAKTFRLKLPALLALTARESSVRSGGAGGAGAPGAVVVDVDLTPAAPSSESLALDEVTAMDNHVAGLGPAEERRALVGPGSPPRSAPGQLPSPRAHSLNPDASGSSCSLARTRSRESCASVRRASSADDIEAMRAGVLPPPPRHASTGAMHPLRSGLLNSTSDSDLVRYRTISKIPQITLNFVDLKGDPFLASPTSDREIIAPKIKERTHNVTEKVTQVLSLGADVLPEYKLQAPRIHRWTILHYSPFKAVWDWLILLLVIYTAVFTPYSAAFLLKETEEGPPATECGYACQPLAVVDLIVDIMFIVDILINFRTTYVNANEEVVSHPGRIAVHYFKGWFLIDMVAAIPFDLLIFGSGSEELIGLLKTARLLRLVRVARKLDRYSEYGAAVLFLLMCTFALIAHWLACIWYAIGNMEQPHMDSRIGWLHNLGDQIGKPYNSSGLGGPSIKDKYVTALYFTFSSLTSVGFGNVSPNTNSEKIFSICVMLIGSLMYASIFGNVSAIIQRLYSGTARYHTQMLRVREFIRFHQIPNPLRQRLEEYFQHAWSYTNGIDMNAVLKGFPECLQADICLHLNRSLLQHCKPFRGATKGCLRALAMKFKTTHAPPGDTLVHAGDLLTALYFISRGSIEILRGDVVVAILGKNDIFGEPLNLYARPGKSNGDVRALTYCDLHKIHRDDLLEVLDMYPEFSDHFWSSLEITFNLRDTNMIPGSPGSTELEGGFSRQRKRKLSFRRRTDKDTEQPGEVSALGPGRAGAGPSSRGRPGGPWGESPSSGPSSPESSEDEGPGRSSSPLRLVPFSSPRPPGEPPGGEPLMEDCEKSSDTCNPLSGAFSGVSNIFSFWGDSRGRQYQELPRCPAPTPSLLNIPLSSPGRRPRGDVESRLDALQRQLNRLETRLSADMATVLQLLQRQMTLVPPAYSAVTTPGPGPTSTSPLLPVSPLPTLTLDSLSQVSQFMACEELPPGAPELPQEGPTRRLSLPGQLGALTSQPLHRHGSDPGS

Row | SMILES | hERG current change (%, negative = inhibition) at 10uM
1 | O=C(NCC(c1ccco1)N1CCCC1)c1ccc(Cl)c(S(=O)(=O)N2CCc3ccccc32)c1 (centres unmarked) | -51%
2 | Cc1ccc2nc(SCC(=O)Nc3ccc(F)c([N+](=O)[O-])c3)[nH]c2c1 | -2.06%
3 | CC1CCc2[nH]c3ccc(C(=O)N(C)CC(=O)Nc4ccccc4C(F)(F)F)cc3c2C1 (centres unmarked) | 4.13%
4 | CC1(C)CCCC2=C1CC1C(=O)N(Cc3cccnc3)C(=O)C1C2 (centres unmarked) | -5.71%
5 | CS(=O)(=O)O.Cc1cccc2c1Sc1ccc(Cl)cc1CC2N1CCNCC1.O (centres unmarked) | 5.75%
6 | CC(=O)Nc1ccccc1NC(=O)C/C(C)=N/NC(=O)C(=O)N1CCCCC1 | -13.3%
7 | CCOc1ccc(S(=O)(=O)N2CCOCC2)cc1NC(=O)CSCc1c(C)noc1C | -17.3%
8 | CCN(CC)CCNC(=O)c1cc(-c2cccnc2)nc2ccc(S(=O)(=O)N3CCC(C)CC3)cc12 | -65.1%
9 | CCCCn1nc(NC(=O)CCC)c2cc3cc(OC)ccc3nc21 | -3.42%
10 | CCOc1ccc(C(=O)NCC(=O)N2CCCCCCC2)cc1OCC | 1.47%
11 | Cc1cccc(N2CCN(C(=O)c3cccc(N4C(=O)C5CC=CC(C)C5C4=O)c3)CC2)c1C (centres unmarked) | -12.5%
12 | O=C(CN1CCOCC1)Nc1ccccc1F | 0.862%
13 | COc1ccccc1C1=NOC(C)(c2sc(-c3ccccc3)nc2C)C1 (centres unmarked) | 21.7%
14 | CCOC(=O)C1CCN(S(=O)(=O)c2ccc(Cl)s2)CC1 | -13.3%
15 | O=C(OCc1nc2ccsc2c(=O)[nH]1)c1ccccc1 | 0.869%
16 | CCC(C)(C)C1CCC(NC(=O)N2CCN(c3ccccc3O)CC2)CC1 (centres unmarked) | -6.84%
17 | CCOc1ccc(NCc2cccn2-c2nnc(N3CCC(C(=O)NCCCN4CCCCC4CC)CC3)s2)cc1 (centres unmarked) | -68%
18 | CCOc1ccc2nc(CN3CCN(Cc4ccccc4OCC)C(CCO)C3)ccc2c1 (centres unmarked) | -56.9%
19 | CN(C)S(=O)(=O)c1ccc(N2CCCC2)c(C(=O)NCc2cccc(C(F)(F)F)c2)c1 | 4.61%
20 | CCCCN(C)C(=O)C1CCN(Cc2ccccn2)CC1.O=C(O)C(=O)O | -4.27%
21 | CCc1cc2c(=O)n(N)c(CCC(=O)O)nc2s1 | -8.56%
22 | COc1ccc(-n2c(=O)c(CCC(=O)N(C)Cc3ccccc3C)nc3ccccc32)cc1 | -50.4%

Row | SMILES | hERG current change (%, negative = inhibition) at 10uM
23 | CS(=O)(=O)NNC(=O)c1cc2cc3ccccc3nc2s1 | 9.84%
24 | O=C(O)CCCn1cc(NC(=O)COc2ccc(F)cc2)cn1 | 16.5%
25 | Cn1c(SCc2nc(-c3ccc(Cl)cc3)no2)nnc1-c1ccccc1 | -22.5%
26 | Cc1ccc2[nH]c(O)c(N=NC(=O)C3CC3c3ccccc3)c2c1Br (centres unmarked) | -55.7%
27 | CN(C(=O)c1cccnc1)c1nnc(-c2cnccn2)s1 | 8.06%
28 | CCCN1CCN(CCCNC(=O)C2CCCN(c3nc4ccc(OCC)cc4s3)C2)CC1 (centres unmarked) | -56.7%
29 | CCOC(=O)c1sc2nc(CSc3ccccc3)nc(NCCN(C)C)c2c1C | -17.4%
30 | COc1ccc(C(=O)N/C(=C\c2ccc3c(c2)OCO3)C(=O)NCCc2nc3ccccc3[nH]2)cc1 | -39.4%
31 | COC(=O)C1=C(C)N(Cc2ccccc2)C(=O)N[C@H]1c1ccco1 | 5.95%
32 | COCCCN1CC(=O)N2C(c3ccccc3)c3[nH]c4ccccc4c3C[C@H]2C1=O (some centres unmarked) | -11.3%
33 | CCc1ccc(NC(=S)N(CCCN2CCOCC2)Cc2ccccn2)cc1 | -56.3%
34 | COc1ccc(CCC(=O)c2ccc(OC)cc2)cc1 | -1.41%
35 | CCCOc1ccc(C(=O)C(CN2CCCC2)c2ccccc2)cc1.Cl (centres unmarked) | -65.8%
36 | COc1cccc(O)c1CN1CCCC(C(=O)c2ccccc2SC)C1 (centres unmarked) | -44.1%
37 | N#Cc1nc(COc2cccc(Cl)c2)oc1N1CCCC1 | -47.5%
38 | O=C(NCCOCCOCCNC(=O)c1ccccc1)c1ccccc1 | 12.7%
39 | O=C(CN1CCN(c2ccccc2)CC1)N1N=CCC1c1ccccc1 (centres unmarked) | 5.51%
40 | O/C(=C\c1ccc2ccccc2n1)c1ccc(O)cc1O | 4.33%
41 | COc1ccccc1-n1cnnc1SC(C)C(=O)Nc1cccc([N+](=O)[O-])c1 (centres unmarked) | -8.19%
42 | CCOC(=O)CC1ON(C)C(=O)N1c1ccc([N+](=O)[O-])cc1 (centres unmarked) | -6.46%
43 | COCCn1c(=O)c2c(nc3n2CCCN3CCc2ccccc2)n(C)c1=O | -31.2%
44 | NC(=O)C1CCN(/C=C2\C(=O)NC(=O)N(Cc3ccco3)C2=O)CC1 | 6.74%
